In PubChem BioAssay (NCATS):
Results filed as inconclusive are left out. The source made the active and inactive calls. Calls follow the shape of the dose curve; as a rule, active = well fitted curve in the direction sought with a large enough effect; inconclusive = small, poorly fitted or top-dose-only effect, or another doubt; inactive = no such curve, though single readings can be large; an effect the other way counts as inactive or inconclusive.

How the values were obtained:
[1] = qHTS assay for measurement of the activity of small molecule inhibitors on Zika virus induced Caspase-3 activity in human astrocytoma cells (AID 1224859)
Method in brief: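 Readout is luminescence from Caspase-Glo 3/7 added after a 6 h ZIKV infection (2 FFU/cell) of compound-pretreated (1 h) SNB-19 cells; data expressed as % inhibition versus uninfected and infected wells.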

[2] = qHTS assay to identify small molecule inhibitors of chordoma cells - UCH-1 (AID 1259355); also: nearly all actives have a fitted effect of over 55% in size
Method in brief: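 Cells (800/well) were seeded and left overnight at 37 C, 5% CO2, then treated with drugs at 15 concentrations plus a combination mix of auranofin, camptothecin, doxorubicin, rubitecan and topotecan. Viability after 48hr was read by CellTiter-Glo luminescence.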

[3] = qHTS assay to identify small molecule inhibitors of chordoma cells - UCH-2 (AID 1259356); also: series mostly up to about 46 µM
[4] = P-glycoprotein substrates identified in KB-8-5-11 adenocarcinoma cell line, qHTS therapeutic library screen (AID 1346987); also: series mostly up to about 44 µM; nearly all actives have a fitted effect of over 65% in size
Method in brief: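 KB-8-5-11: colchicine-selected sub-line of KB-3-1 over-expressing P-gp; assay medium lacked colchicine. 72 h drug exposure at 37 degree C, CellTiter-Glo.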

[5] = NS1 protein of Zika virus - qHTS assay to identify small molecule inhibitors in human HEK 293 cells (AID 1347053); also: series mostly up to about 46 µM; nearly all actives have a fitted effect of over 55% in size
Method in brief: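 Inhibition of NS1 expression was scored in HEK 293 cells given compound 1 h ahead of MR766 virus (MOI = 0.5). Following 24 h at 37 C, two anti-NS1 antibodies generated a TR-FRET signal, scaled between uninfected and infected controls.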

[6] = qHTS of pediatric cancer cell lines to identify multiple opportunities for drug repurposing: Primary screen for TC32 cells (AID 1347089); also: nearly all actives have a fitted effect of over 60% in size
Method in brief: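 qHTS, TC32, 48 h drug treatment, CellTiter-Glo luminescence as a proxy for metabolically active cells; primary top concentration 46 µM (MIPE 11-pt, NPC 8-pt); confirmatory 11-pt.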

[7] = qHTS of pediatric cancer cell lines to identify multiple opportunities for drug repurposing: Primary screen for DAOY cells (AID 1347090); also: series mostly up to about 46 µM; nearly all actives have a fitted effect of over 55% in size
Method in brief: (§1)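 Viability measured as metabolically active cells via CellTiter-Glo luminescence following 48 hours of compound exposure, 11-point dilutions in confirmatory testing. 500-1,000 cells/well plated 5 hours before dosing; controls were DMSO and 2.3 µM bortezomib.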

[8] = qHTS of pediatric cancer cell lines to identify multiple opportunities for drug repurposing: Primary screen for SJ-GBM2 cells (AID 1347091)
Method in brief: as §1

[9] = qHTS of pediatric cancer cell lines to identify multiple opportunities for drug repurposing: Primary screen for A673 cells (AID 1347092); also: nearly all actives have a fitted effect of over 45% in size
Method in brief: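 Luminescence from CellTiter-Glo, taken after 15 min at room temperature, served as the proxy for metabolically active cells following 48 h treatment. Both potency and efficacy were taken from curves fitted to the titration data.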

[10] = qHTS of pediatric cancer cell lines to identify multiple opportunities for drug repurposing: Primary screen for BT-37 cells (AID 1347094); also: series mostly up to about 57 µM
Method in brief: (§2)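 Quantitative HTS format: each compound titrated (MIPE 11 points from 0.78 nM, NPC 8 points from 0.59 nM) onto cells plated 5 hours earlier. After 48 h at 37 degrees C, CellTiter-Glo luminescence was recorded.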

[11] = qHTS of pediatric cancer cell lines to identify multiple opportunities for drug repurposing: Primary screen for NB-EBc1 cells (AID 1347095)
Method in brief: as §2

[12] = qHTS of pediatric cancer cell lines to identify multiple opportunities for drug repurposing: Primary screen for SK-N-MC cells (AID 1347093); also: series mostly up to about 46 µM
Method in brief: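 Metabolically active cells were quantified by ATP-dependent luminescence (CellTiter-Glo, 15 min at room temperature) following 48 h treatment. Cells had been plated at 500-1,000 per well and settled for 5 h beforehand.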

Measured: Potency

CC(=O)OCC1=C(C(=O)O)N2C(=O)[C@@H](NC(=O)CSc3ccncc3)[C@H]2SC1
not listed: [11] | [12]
inactive: all other assays above

C[C@@H](O)[C@H]1C(=O)N2C(C(=O)O)=C(S[C@@H]3CN[C@H](CNS(N)(=O)=O)C3)[C@H](C)[C@H]12
not listed: [12]
inactive: all other assays above

CCCCN1C[C@H](O)[C@@H](O)[C@H](O)[C@H]1CO
inactive: all assays above

CC(=O)Nc1ncc([N+](=O)[O-])s1
inactive: all assays above

CCN1CCN(C(=O)N[C@@H](C(=O)N[C@@H]2C(=O)N3C(C(=O)O)=C(CSc4nnnn4C)CS[C@H]23)c2ccc(O)cc2)C(=O)C1=O
inactive: all assays above

C=C[C@@]1(C)CC(=O)[C@]2(O)[C@@]3(C)[C@@H](O)CCC(C)(C)[C@@H]3[C@H](O)[C@H](OC(C)=O)[C@@]2(C)O1
inactive: all assays above

Cc1cc(NS(=O)(=O)c2ccc(N)cc2)nc(C)n1
inactive: all assays above

O=C(O)Cc1csc(-c2ccc(Cl)cc2)n1
inactive: all assays above

CN(C)CCOC(=O)C(c1ccccc1)C1(O)CCCC1 (configuration not stated)
not listed: [12]
inactive: all other assays above

CC(C)(C)NC[C@H](O)COc1cccc2c1CCCC2=O
inactive: all assays above

NS(=O)(=O)c1ccc(Cl)c(S(N)(=O)=O)c1
inactive: all assays above

N#CCC(=O)NN
inactive: all assays above

CCNC(=O)/C=C/c1cccc(Br)c1
inactive: all assays above

CCN(CC)CCNC(=O)COc1ccc(OC)cc1
inactive: all assays above

O=C(O)C1(C(=O)O)CCC1.[NH2-].[NH2-].[Pt+2]
inactive: all assays above

NCCNC(=O)c1ccc(Cl)cn1
not listed: [11] | [12]
inactive: all other assays above

CCC1Nc2cc(Cl)c(S(N)(=O)=O)cc2S(=O)(=O)N1 (configuration not stated)
inactive: all assays above

FC(F)(F)C(F)(F)C(F)(F)C(F)(F)C(F)(F)C(F)(F)C(F)(F)C(F)(F)Br
inactive: all assays above

COc1cc(NS(=O)(=O)c2ccc(N)cc2)ncn1
inactive: all assays above

CCC(CC)(CC(=O)Nc1cccc(/C=C/c2nc(C3CCC3)cs2)c1)C(=O)O
not listed: [12]
inactive: all other assays above

CCN(CC)CCOC(=O)C1(c2ccccc2)CCCC1
inactive: all assays above

Cc1ncc(CO)c(C=O)c1O
inactive: all assays above

C[N+]1(C)CCC(=C(c2ccccc2)c2ccccc2)CC1
not listed: [11] | [12]
inactive: all other assays above

CCC(C(=O)OCCOCCN(CC)CC)c1ccccc1 (configuration not stated)
inactive: all assays above

O=C(Nc1ccc([N+](=O)[O-])cc1)Nc1ccc([N+](=O)[O-])cc1
inactive: all assays above

CC(=O)NO
inactive: all assays above

OC[C@H]1O[C@@H]2O[C@H]3[C@H](O)[C@@H](O)[C@@H](O[C@H]4[C@H](O)[C@@H](O)[C@@H](O[C@H]5[C@H](O)[C@@H](O)[C@@H](O[C@H]6[C@H](O)[C@@H](O)[C@@H](O[C@H]7[C@H](O)[C@@H](O)[C@@H](O[C@H]8[C@H](O)[C@@H](O)[C@@H](O[C@H]1[C@H](O)[C@H]2O)O[C@@H]8CO)O[C@@H]7CO)O[C@@H]6CO)O[C@@H]5CO)O[C@@H]4CO)O[C@@H]3CO
inactive: all assays above

Oc1ccccc1C=NCc1ccccc1
inactive: all assays above

CC(=C(CCOC(=O)C(C)C)SSC(CCOC(=O)C(C)C)=C(C)N(C=O)Cc1cnc(C)nc1N)N(C=O)Cc1cnc(C)nc1N
not listed: [11] | [12]
inactive: all other assays above

NC(=O)c1ccccc1O
inactive: all assays above

OCc1ccccn1
not listed: [12]
inactive: all other assays above

Cc1cc(C)cc(OCC2CNC(=O)O2)c1 (configuration not stated)
not listed: [8] | [11]
inactive: all other assays above

CN(Cc1ccc(C(C)(C)C)cc1)Cc1cccc2ccccc12
not listed: [12]
inactive: all other assays above

CC(C)(C)CC(C)(C)c1ccc(O)c(-n2nc3ccccc3n2)c1
not listed: [12]
inactive: all other assays above

NCc1ccccc1Sc1ccccc1CO
not listed: [12]
inactive: all other assays above

CCN(CC)CCNC(=O)c1cc(Br)c(N)cc1OC
not listed: [12]
inactive: all other assays above

COc1cc(C(=O)NCc2ccc(OCCN(C)C)cc2)cc(OC)c1OC
not listed: [8]
inactive: all other assays above

CC1=C(C(=O)O)N2C(=O)[C@@H](NC(=O)[C@H](N)c3ccccc3)[C@H]2SC1
not listed: [8]
inactive: all other assays above

C/C=C/C=N/NC(=O)c1ccncc1
not listed: [9] | [11]
inactive: all other assays above

CC(=O)NCCCCCC(=O)O
not listed: [8]
inactive: all other assays above
